# Experimental data taken from PubChem BioAssay (NCI).
# About 83,000 compounds went through this panel and 20% of them were active in at least one assay; those are over-represented in the sample as a whole.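 A percent growth of 40 corresponds to 60% growth inhibition; 0 means no net growth; -100 means all cells died. Active threshold: below 10.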 Calls of active or inactive are those of the source.
# Test system: MDA-MB-468 breast
# Experiment: NCI-60 one-dose screen, 48 h (100 = growth as untreated, 0 = no growth, -100 = all killed)
# Conditions: 10 µM unless noted
row,Compound,growth
1,c1ccc(CSc2ncccc2-c2nnc(SCCN3CCOCC3)o2)cc1,98.3% (inactive)
2,COc1ccc(C2C=C(c3ccc(N)cc3)N=C3SC=CN32)cc1OC (stereo not given),101% (inactive)
3,CCc1cc(OC(=O)N2CCN(CCC(C)(COC(C)(C)C)COC(C)(C)C)CC2)ccc1Nc1cc(-c2ccc(-n3cccn3)cc2)[nH]n1,82.4% (inactive)
4,COc1ccc(-n2nc(C)c3c(Nc4ccc(NC(=O)Nc5c(Cl)cccc5Cl)cc4)ncnc32)cc1,27.9% (inactive)
5,CSc1nc(=S)c2nc(SC)n(-c3ccccc3)c2[nH]1,91.1% (inactive)
6,CN(C)CCOc1ccc2c(c1)C(=O)/C(=C\c1ncc([N+](=O)[O-])n1C)C2,-78.5% (active)
7,Cc1ccc2nc3[nH]c(=O)[nH]c(=O)c3c(N)c2c1,88.3% (inactive)
8,CCn1c(Cc2ccccc2Nc2c(Cl)cccc2Cl)nnc1SCC(=O)Nc1cccc(OC)c1,75% (inactive)
9,Cc1ccc2oc(=O)cc(-c3nc4ccc([N+](=O)[O-])cc4[nH]3)c2c1,29% (inactive)
10,COc1ccc(Cc2nnc(Nc3nc4ccccc4s3)s2)cc1,92.6% (inactive)
11,O=c1cc(-c2ccccc2)oc2cc(OCc3cn(Cc4ccc(F)cc4)nn3)cc(OCc3cn(Cc4ccc(F)cc4)nn3)c12,38.7% (inactive)
12,O=C(/C=C/c1cccc(O)c1)c1cccc(-n2cc(-c3ccc4ccccc4c3)[nH]c2=O)c1,-79.7% (active)
13,CC(C)=CCC/C(C)=C/CC/C(C)=C/CC/C(C)=C/CSC[C@H](NC(=O)CCCCCN1CCN(C)CC1)C(=O)NC1CCCCC1,79.2% (inactive)
14,COc1cc2cc(Oc3ccc(NC(=O)Nc4ccc(F)c(C(F)(F)F)c4)cc3)c(C)nc2cc1OCCN(C)C,93.4% (inactive)
15,O=C(CCCCCCSc1nc(-c2ccccc2)cc(-c2ccccc2)n1)NO,43.2% (inactive)
16,O=C1OC(=O)C2C3CC(c4ccccc43)C12 (stereo not given),121% (inactive)
17,COc1ccc(-c2cc(C(=O)N3N=C(c4ccc(N)cc4)CC3c3ccc(Cl)cc3)c3ccccc3n2)cc1 (stereo not given),18.4% (inactive)
18,CCC(C)CC(C)C(=O)c1c(O)ccn(O)c1=O (stereo not given),13.8% (inactive)
19,CCc1cc2c(cc1Cl)nc1c(=O)[nH]c(=O)nc-1n2CCOCC(C)(C)C,44.3% (inactive)
20,Cc1ccc(-c2nc(/C=C3/C(=O)N(C)c4ccc(F)cc43)c3ccccn23)cc1,101% (inactive)

row,Compound,growth
1,N#Cc1c(-c2ccccc2)[nH]c2ncc(-c3ccccc3)n2c1=O,91.8% (inactive)
2,CCOS(=O)(=O)c1ccc([N+](=O)[O-])cc1,119% (inactive)
3,Cc1c(C(=O)C(SC(=S)N2CCOCC2)SC(=S)N2CCOCC2)nnn1-c1ccc([N+](=O)[O-])cc1,92.7% (inactive)
4,c1cc2ccc3cc2cc1CNCCN1CCNCc2ccc4ccc(cc4c2)CNCCN(CCNC3)CCNCc2ccc3ccc(cc3c2)CNCC1,-45.2% (active)
5,Oc1ccc(-c2nn(-c3ccccc3)cc2-c2nc3ccccc3s2)cc1,90.1% (inactive)
6,CC(C)(C)CC(C)(C)Nc1c(-c2ccc(-c3ccccc3)cc2)nc2cnccn12,109% (inactive)
7,COc1cc(C(=O)N/N=C/c2cc3cc(OCc4ccccc4)ccc3nc2OC)cc(OC)c1OC,85.2% (inactive)
8,Cc1ccc(N)c(S(=O)(=O)O)c1,82.6% (inactive)
9,CN1CCCN(C(c2ccccc2)c2ccc(Cl)cc2)CC1 (stereo not given),83.1% (inactive)
10,COc1ccc(-n2nnc(C(=O)NCCc3c[nH]c4ccc(F)cc34)c2C)cc1,109% (inactive)
11,NC(=S)N/N=C/c1ccc(Cl)cc1,97.3% (inactive)
12,CC(C)c1ccc(NC(=O)Cc2ccc(Nc3ncnc4cc(-c5cnn(CCN(C)C)c5)ccc34)cc2)cc1,-86.9% [30 µM] (active)
13,CCN(C(=O)N1CCN(c2cc3c(cc2F)c(=O)c(C(=O)O)cn3C2CC2)CC1)c1nc(-c2ccc(C)cc2)cs1,-0.725% (active)
14,CCCCn1c(=O)c(/C=C/C(=O)/C=C/c2ccc(O)c(OC)c2)cc2ccc(Cl)cc21,15% (inactive)
15,NC(=O)CC(NC(=O)COc1ccc(Cl)cc1Cl)C(=O)O (stereo not given),108% (inactive)
16,Nc1cccc2cccc([N+](=O)[O-])c12,109% (inactive)
17,Cc1cc(C)c(C(=O)c2cccs2)c(C)c1,105% (inactive)
18,O=C(Cc1cccc(OC(F)(F)F)c1)Nc1ccc(CCCCc2nnc(NC(=O)Cc3ccccn3)s2)nn1,52.3% (inactive)
19,CCOc1cccc(/C=N/NC(=O)C(=O)Nc2cccc(C(F)(F)F)c2)c1O,1.46% (active)
20,CC(C)(C)c1cc(C(C)(C)c2ccccc2)cc(Cc2cc(C(C)(C)c3ccccc3)cc(C(C)(C)C)c2O)c1O,95.2% (inactive)
